Experimental data published in PubChem BioAssay.
Calls of active or inactive are those of the source. Unless noted, the rule behind the calls is not given here.

What was measured:
[1] = resazurin metabolic signal in HepG2 cells – cell-based, resazurin fluorescence, 24 h, PK04 Diversity Set, profiling panel (AID 1172); conditions: HepG2 viability, higher = more signal
[2] = budding yeast growth changes without added modifier – OD600, strain BY4716, 24 h, basal condition, primary screen (AID 1173); conditions: S. cerevisiae BY4716 growth, OD600, 24 h; higher = more signal, called active from +8 up or from −8 down
[3] = viability profiling in MM1S myeloma cells – cell-based, resazurin fluorescence, basal, 24 h, PK04 Diversity Set, profiling panel (AID 1174); conditions: higher = more signal, called active from +8 up or from −8 down;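 note: MM1S multiple myeloma cell line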
[4] = biological target: Dihydroorotate dehydrogenase (quinone), mitochondrial (Plasmodium falciparum (isolate 3D7)) (UniProt Q08210); experiment: inhibition of P. falciparum DHODH – biochemical, C-terminal His tag, absorbance 600 nm, primary screen (AID 1175); conditions: PfDHODH enzyme, DCIP absorbance 600 nm; higher = more signal, called active from +8 up or from −8 down;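 note: recombinant parasite enzyme with a five histidine tag at its C terminus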
Sequence of Dihydroorotate dehydrogenase (quinone), mitochondrial (Plasmodium falciparum (isolate 3D7)) (Q08210 whole entry, looked up): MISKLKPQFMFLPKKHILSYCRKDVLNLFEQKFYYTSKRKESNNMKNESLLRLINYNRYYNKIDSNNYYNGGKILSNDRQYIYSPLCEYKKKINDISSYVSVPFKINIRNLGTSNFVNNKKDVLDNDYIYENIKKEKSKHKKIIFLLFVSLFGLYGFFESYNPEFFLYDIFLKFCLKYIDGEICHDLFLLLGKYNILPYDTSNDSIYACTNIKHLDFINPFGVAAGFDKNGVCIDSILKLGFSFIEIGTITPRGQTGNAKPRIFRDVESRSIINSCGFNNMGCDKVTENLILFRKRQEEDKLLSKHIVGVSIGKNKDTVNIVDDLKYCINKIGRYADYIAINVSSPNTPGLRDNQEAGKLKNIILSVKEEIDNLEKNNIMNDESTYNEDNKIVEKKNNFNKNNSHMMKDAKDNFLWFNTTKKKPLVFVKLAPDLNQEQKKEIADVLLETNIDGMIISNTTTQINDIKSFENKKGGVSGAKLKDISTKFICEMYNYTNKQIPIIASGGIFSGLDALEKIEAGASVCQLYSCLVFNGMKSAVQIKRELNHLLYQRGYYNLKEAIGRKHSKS

[5] = inhibition of PAO1 biofilm formation – strain PAO1, LB-PBS medium, absorbance 600 nm, primary screen (AID 1176); conditions: P. aeruginosa PAO1 growth/biofilm, A600, 12 h; higher = more signal
[6] = growth modulation of vineyard yeast isolate – strain RM11-1a, OD600, basal, 24 h, primary screen (AID 1177);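 note: cultures grown under basal conditions with no added stressor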; conditions: S. cerevisiae RM11-1a growth, OD600, 24 h; higher = more signal, called active from +8 up or from −8 down
[7] = growth of efflux-deficient E. coli DRC39 – strain DRC39, OD650, 24 h, E. coli filamentation inducers, primary screen (AID 1178);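 note: growth measured as culture turbidity by optical density at 650 nm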; conditions: E. coli DRC39 acrAB, higher = more signal, called active from +8 up or from −8 down
[8] = growth of efflux-deficient E. coli DRC39 – strain DRC39, OD650, 48 h, E. coli filamentation inducers, primary screen (AID 1179);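 note: screen aims at cell division blockers that make cells filament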; conditions: E. coli DRC39 delta-acrAB growth, higher = more signal, called active from +8 up or from −8 down
[9] = viability profiling in RPMI8226 myeloma cells – cell-based, resazurin fluorescence, basal, 24 h, PK04 Diversity Set, profiling panel (AID 1180); conditions: higher = more signal;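 note: RPMI8826 multiple myeloma cell line at 5000 cells per well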
[10] = biological target: E3 ubiquitin-protein ligase XIAP (Homo sapiens) (UniProt P98170); experiment: small molecules binding XIAP protein – biophysical, small-molecule microarray, fluorescence 635 nm, primary screen (AID 1181); conditions: higher = more signal;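 note: score merges 667 nm emission and signal to noise over triplicate slides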
Sequence of E3 ubiquitin-protein ligase XIAP (Homo sapiens) (P98170 whole entry, looked up, the tested form may be a part): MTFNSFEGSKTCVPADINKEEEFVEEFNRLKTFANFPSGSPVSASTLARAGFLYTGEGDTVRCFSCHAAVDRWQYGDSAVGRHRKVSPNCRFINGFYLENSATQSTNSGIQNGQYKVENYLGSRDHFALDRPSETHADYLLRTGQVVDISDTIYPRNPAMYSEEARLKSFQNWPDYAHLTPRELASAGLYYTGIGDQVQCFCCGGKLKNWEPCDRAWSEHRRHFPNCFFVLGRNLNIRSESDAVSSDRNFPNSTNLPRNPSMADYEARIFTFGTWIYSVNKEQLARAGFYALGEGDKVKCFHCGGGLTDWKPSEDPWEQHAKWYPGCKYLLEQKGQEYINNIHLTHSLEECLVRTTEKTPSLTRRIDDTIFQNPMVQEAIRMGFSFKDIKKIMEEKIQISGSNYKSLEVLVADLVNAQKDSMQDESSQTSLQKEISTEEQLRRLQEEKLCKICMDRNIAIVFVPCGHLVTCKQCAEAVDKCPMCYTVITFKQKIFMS

[11] = tested on: XIP peptide (Xip251-270) binding; experiment: XIP fragment 251-270 binding compounds – biochemical, small-molecule microarray, fluorescence 635/667 nm, 0.1 µg/mL protein, primary screen (AID 1182); conditions: fluorescent protein binding, 635 nm, higher = more signal, called active from +8 up or from −8 down
XIP peptide (Xip251-270) = experiment: compounds binding XIP fragment 251-270 – biochemical, small-molecule microarray, fluorescence 635/667 nm, 0.5 µg/mL protein, primary screen (AID 1183); conditions: fluorescence 635 nm, higher = more signal
[12] = blood-stage malaria parasite viability loss – strain 3D7, DAPI fluorescence, 100 nL, primary screen (AID 1184);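 note: parasites grown inside human red blood cells in medium with human serum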; conditions: P. falciparum 3D7 growth, 3 d, higher = more signal
[13] = biological target: Homeobox protein Hox-A13 (Mus musculus) (UniProt Q62424); experiment: disruptors of Hoxa13 oligonucleotide interaction – biochemical, fluorescence polarization, labeled oligonucleotide, primary screen (AID 1185); conditions: Hoxa13:DNA binding, 15 min, higher = more signal, called active from +8 up or from −8 down
Sequence of Homeobox protein Hox-A13 (Mus musculus) (Q62424 whole entry, looked up): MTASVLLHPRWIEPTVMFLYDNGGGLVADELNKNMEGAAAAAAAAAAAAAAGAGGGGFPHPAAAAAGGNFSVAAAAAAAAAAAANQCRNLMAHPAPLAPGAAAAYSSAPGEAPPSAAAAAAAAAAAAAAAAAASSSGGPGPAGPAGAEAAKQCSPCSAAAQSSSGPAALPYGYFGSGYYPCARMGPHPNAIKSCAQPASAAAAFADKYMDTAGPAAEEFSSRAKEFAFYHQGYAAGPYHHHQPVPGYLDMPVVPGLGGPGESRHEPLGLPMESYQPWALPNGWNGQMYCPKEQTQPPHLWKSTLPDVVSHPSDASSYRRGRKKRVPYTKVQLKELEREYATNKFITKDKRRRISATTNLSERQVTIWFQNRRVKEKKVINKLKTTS

[14] = blockers of DNA damage checkpoint Chk1 activation – imaging, HeLa, hydroxyurea, phospho-Chk1 antibody, percent positive cells, primary screen (AID 1186); conditions: hydroxyurea-induced phospho-Chk1 immunofluorescence imaging, higher = more signal
[15] = blockers of DNA damage checkpoint Chk1 activation – imaging, HeLa, hydroxyurea, phospho-Chk1 nuclear intensity, primary screen (AID 1187); conditions: hydroxyurea-induced phospho-Chk1 immunofluorescence imaging, higher = more signal

SMILES	z-score [1]	z-score [2]	z-score [3]	composite z-score [4]	z-score [5]	z-score [6]	z-score [7]	z-score [8]	z-score [9]	composite z-score [10]	composite z-score [11]	composite z-score (XIP peptide (Xip251-270))	z-score [12]	z-score [13]	z-score [14]	z-score [15]
COCCOC(=O)N1C(=O)[C@@]2(c3ccccc31)[C@H](C(=O)N1CCc3cc(OC)c(OC)cc3C1)[C@H]1C(=O)O[C@H](c3ccccc3)[C@H](c3ccccc3)N1[C@@H]2c1ccc(O)cc1	0.349	0.296 (inactive)	0.173 (inactive)	-0.974 (inactive)	2.16 (inactive)	1.13 (inactive)	-0.157 (inactive)	0.549 (inactive)	-0.111	0.116	1.58 (inactive)	0.807	-0.45	-1.34 (inactive)	-0.437 (inactive)	-0.469 (inactive)
O=C1NC(=O)C2C1C=CC(C(O)c1ccc(I)cc1)N2Nc1ccc(Cl)cc1Cl (centres undefined)	-1.99	-15.1 (active)	-0.177 (inactive)	-1.4 (inactive)	2.06 (inactive)	-4.5 (inactive)	0.163 (inactive)	-0.186 (inactive)	-0.137	-0.108	0.9 (inactive)	0.284	0.692	-3.94 (inactive)	0.0215 (inactive)	0.33 (inactive)
O=C1N(CCS(=O)(=O)c2ccccc2)c2ccccc2[C@@H]2OC(c3ccc(OCCCO)cc3)=N[C@]12Cc1ccccc1	0.292	-0.237 (inactive)	-3.11 (inactive)	-1.52 (inactive)	0.755 (inactive)	0.289 (inactive)	1.11 (inactive)	1.03 (inactive)	-1.95	0.0999	0.395 (inactive)	0.639	-2.17	-1.41 (inactive)	-0.522 (inactive)	-0.825 (inactive)
C=CCNC(=O)[C@H]1[C@@H]2C(=O)O[C@@H](c3ccccc3)[C@@H](c3ccccc3)N2[C@@H](c2ccc(O)cc2)[C@]12C(=O)Nc1ccc(C#CCCO)cc12	1.13	0.189 (inactive)	1.16 (inactive)	0.0992 (inactive)	-0.42 (inactive)	0.957 (inactive)	0.516 (inactive)	0.567 (inactive)	1.08	-0.198	-0.0879 (inactive)	-0.227	0.093	-4.04 (inactive)	-0.266 (inactive)	-0.136 (inactive)
CN(C)CCCCNC(=O)[C@@H]1C[C@@H]2C(=O)N[C@@H](CCCCN)C(=O)N2[C@@H]1c1ccc(O)cc1	0.637	1.43 (inactive)	0.832 (inactive)	0.0724 (inactive)	0.833 (inactive)	2.32 (inactive)	0.499 (inactive)	1.1 (inactive)	0.918	-0.131	1.09 (inactive)	0.881	-1.8	1.46 (inactive)	0.128 (inactive)	-0.115 (inactive)
C=C(C)[C@@H]1CC=C(C(O)C2C=CC3C(=O)NC(=O)C3N2Nc2ccc(Cl)cc2Cl)CC1 (some centres undefined)	-3.18	-5.07 (inactive)	-2.94 (inactive)	0.512 (inactive)	0.875 (inactive)	1.11 (inactive)	-0.761 (inactive)	-1.29 (inactive)	-2.54	-0.0655	-0.245 (inactive)	0.468	-0.52	-5.46 (inactive)	0.463 (inactive)	0.154 (inactive)
CCCNC(=O)[C@@]1(Sc2ccc(C)cc2)CC(=O)N(Cc2ccccc2C(F)(F)F)[C@@H]1c1ccc(CO)cc1I	-0.103	-3.06 (inactive)	-2.54 (inactive)	-0.469 (inactive)	0.298 (inactive)	-1.68 (inactive)	0.044 (inactive)	-0.478 (inactive)	-2.15	-0.181	-0.163 (inactive)	0.704	-1.69	-1.3 (inactive)	-0.104 (inactive)	0.0829 (inactive)
C=CC[C@@]1(C(=O)N2CCCCC2)N=C(c2ccc(OCCCO)cc2)O[C@@H]1c1ccccc1CN=[N+]=[N-]	0.0157	-0.924 (inactive)	-1.13 (inactive)	-0.0512 (inactive)	0.205 (inactive)	0.607 (inactive)	0.673 (inactive)	-0.526 (inactive)	-1.97	0.0297	0.274 (inactive)	0.888	-2.21	-0.0816 (inactive)	-0.514 (inactive)	-0.604 (inactive)
CCOC(=O)C1=C[C@@H](C(C)C)N(S(=O)(=O)c2ccc(C)cc2)[C@H]1c1ccccc1F	-0.298	0.81 (inactive)	-0.328 (inactive)	-0.471 (inactive)	0.133 (inactive)	0.411 (inactive)	-0.77 (inactive)	0.0503 (inactive)	-0.807	-0.139	1.01 (inactive)	0.489	-0.864	-1.17 (inactive)	0.503 (inactive)	0.969 (inactive)
C=C(CCCC)/C(=C/C[C@H](OC(=O)c1ccncc1)c1ccc(OCCO)cc1)c1cc(C(=O)OC)ccc1OC	-0.113	0.409 (inactive)	-0.266 (inactive)	-4.01 (inactive)	-0.693 (inactive)	0.395 (inactive)	-0.981 (inactive)	-0.581 (inactive)	-0.691	0.22	-0.235 (inactive)	-0.132	-3.09	-2.79 (inactive)	-1.01 (inactive)	-0.504 (inactive)
[N-]=[N+]=NCc1ccccc1[C@H]1OC(c2ccc(OCCCO)cc2)=N[C@@]1(Cc1ccccc1)C(=O)N1CCCCC1	0.804	-1.95 (inactive)	-1.71 (inactive)	0.451 (inactive)	-0.441 (inactive)	-0.923 (inactive)	1.29 (inactive)	1.25 (inactive)	-0.941	-0.0622	-0.178 (inactive)	0.625	-2.4	-4.35 (inactive)	-0.959 (inactive)	-1.5 (inactive)
Cc1c(NC(=O)/C(C#N)=C/c2cccc([N+](=O)[O-])c2)c(=O)n(-c2ccccc2)n1C	0.131	-0.701 (inactive)	-1.34 (inactive)	-2.58 (inactive)	0.972 (inactive)	-2.91 (inactive)	1.48 (inactive)	0.837 (inactive)	0.246	0.248	0.92 (inactive)	0.695	-0.413	-2.41 (inactive)	-0.782 (inactive)	-1.15 (inactive)
CCN(CC)c1ccc(N2CC=CC34O[C@@H]5C=CCOC(=O)[C@@H]5[C@H]3C(=O)N(CCCCCCO)[C@@H]4C2=O)cc1 (some centres undefined)	1.35	-0.532 (inactive)	1.27 (inactive)	0.466 (inactive)	-0.152 (inactive)	-0.5 (inactive)	0.918 (inactive)	0.701 (inactive)	1.45	0.212	1.07 (inactive)	0.659	-0.897	-5.54 (inactive)	0.234 (inactive)	0.722 (inactive)
[N-]=[N+]=NCc1ccccc1C[C@@]1(C(=O)NCC(O)CO)N=C(c2ccc(OCCCO)cc2)O[C@@H]1c1ccccc1 (some centres undefined)	-1.07	-2.07 (inactive)	-0.243 (inactive)	-0.0675 (inactive)	0.466 (inactive)	0.355 (inactive)	1.39 (inactive)	0.322 (inactive)	-0.645	0.19	0.691 (inactive)	0.684	-2.03	-4.12 (inactive)	-0.0558 (inactive)	0.274 (inactive)
C=CCNC(=O)[C@@H]1[C@H]2C(=O)O[C@H](c3ccccc3)[C@H](c3ccccc3)N2[C@H](c2ccc(OCCO)cc2)[C@@]12C(=O)N(C(=O)OCCOC)c1ccc(C#CCNC(N)=O)cc12	-1.09	1.04 (inactive)	-0.58 (inactive)	-0.132 (inactive)	0.958 (inactive)	2.78 (inactive)	0.589 (inactive)	0.0924 (inactive)	0.853	-0.16	-0.121 (inactive)	0.842	-1.29	-1.4 (inactive)	0.111 (inactive)	0.487 (inactive)
C=CCN1C(=O)[C@]2(Cc3ccccc3)N=C(c3ccc(OCCCO)cc3)O[C@@H]2c2ccccc21	-0.983	-1.34 (inactive)	-4.58 (inactive)	-0.963 (inactive)	0.824 (inactive)	1.68 (inactive)	0.0733 (inactive)	0.884 (inactive)	-5.39	0.33	0.7 (inactive)	0.812	-2.1	-1.6 (inactive)	-0.535 (inactive)	-0.461 (inactive)
CCCCC(=C=CC[C@@H](O)c1cccc(OCCO)c1)C[C@@H](O)c1ccccn1	0.599	-1.56 (inactive)	0.0382 (inactive)	-1.42 (inactive)	0.968 (inactive)	0.129 (inactive)	0.584 (inactive)	0.493 (inactive)	0.695	-0.102	1.26 (inactive)	0.75	-0.12	-5.42 (inactive)	-0.0346 (inactive)	0.159 (inactive)
COc1ccc([Si](C)(C)[C@@H]2[C@@H](CC(=O)N3CCC[C@H]3CO)O[C@]3(C(=O)N(Cc4cccc(I)c4)c4ccccc43)[C@H]2C)cc1	-2.43	-0.91 (inactive)	-3.49 (inactive)	0.447 (inactive)	0.483 (inactive)	1.07 (inactive)	-1 (inactive)	-1.05 (inactive)	-4.92	0.189	0.302 (inactive)	0.572	-2.28	-3.72 (inactive)	-0.198 (inactive)	-0.353 (inactive)
O=C1OCCC=C[C@H]2OC34C=CCN(Cn5nnc6ccccc65)C(=O)[C@H]3N(CCO)C(=O)[C@@H]4C12 (some centres undefined)	1.02	0.202 (inactive)	0.542 (inactive)	-1.15 (inactive)	0.152 (inactive)	-0.18 (inactive)	-0.0287 (inactive)	-0.249 (inactive)	0.0841	-0.146	-0.681 (inactive)	-0.552	-0.288	-2.78 (inactive)	-0.943 (inactive)	-1.01 (inactive)
